This is part of a sample that, as a whole, favours compounds with a hit. Of some 79,000 tested, about 15% had one in any assay. Values without a mark were called inactive. Calls of active or inactive are those of the source. No stated cut-off is given here; in the data, active means growth inhibition above about 70%; inactive means the rest. Where a SMILES comes first, the peptide text is derived from it. The star is where a group is joined. Cbz = O=C(OCc1ccccc1)*

This note sets out measurements from PubChem BioAssay (NCI).

The nature of experiment [1]: NCI Yeast Anticancer Drug Screen. Data for the rad50 strain (AID 155).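 Further: 0% = growth of vehicle-only cultures of the same strain.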 As to conditions: S. cerevisiae rad50 strain growth inhibition, active compounds read high. The gist of the method:
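Compounds were tested on a yeast strain with an engineered DNA damage repair alteration; the reported value is growth inhibition normalised to vehicle treatment.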

A short description of experiment [2]: NCI Yeast Anticancer Drug Screen. Data for the mec2-1 strain (AID 157). The note with it: S. cerevisiae mec2-1 strain, active compounds read high. A digest of the protocol:
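Strain: mec2-1 (DNA repair/cell cycle alteration). Compound exposure, then growth measured; inhibition expressed relative to vehicle.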

Experiment [3] can be described thus: NCI Yeast Anticancer Drug Screen. Data for the sgs1 mgt1 strain (AID 161).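 Further: 0% = growth of cultures given vehicle only.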 The note with it: S. cerevisiae sgs1 mgt1 strain, active compounds read high. The gist of the method:
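Test agents were incubated with a DNA-repair-mutant yeast strain. Growth was then read and compared against vehicle-treated controls.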

Experiment [4] can be described thus: NCI Yeast Anticancer Drug Screen. Data for the cln2 rad14 strain (AID 165).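 Further: 0% = growth equal to vehicle treated cultures.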 The note with it: S. cerevisiae cln2 rad14 strain, active compounds read high. A digest of the protocol:
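Compounds are applied to the cln2 rad14 yeast strain, and growth is then compared with that of vehicle-treated cultures to give inhibition.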

Experiment [5] in a line: NCI Yeast Anticancer Drug Screen. Data for the bub3 strain (AID 167). As to conditions: S. cerevisiae bub3 mutant strain, active compounds read high. The gist of the method:
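Growth of a checkpoint-deficient yeast mutant is measured after compound exposure. Values represent inhibition relative to vehicle.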

Experiment [6] is described as follows: NCI Yeast Anticancer Drug Screen. Data for the mlh1 rad18 strain (AID 175). The note with it: S. cerevisiae mlh1 rad18 strain growth inhibition, active compounds read high. A digest of the protocol: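 Read-out is yeast growth inhibition, calculated against vehicle-only controls. The compound was applied to a strain engineered with DNA damage repair alterations.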

The mark [7] stands for this setting: at 5.0 µM (retest, dose inferred, filed as 0.5).
[8] abbreviates: at 50.0 µM (retest, dose inferred, filed as 5.0).

With `CCCCCCCC/C=C\CCCCCCCC(=O)NCC[N+](C)(C)C`, the growth inhibition in experiment [1] (setting [7]) is 48%; in experiment [1] (setting [8]), 99% (active); in experiment [1] (at 50.0 µM) it was 99.2% (active); in experiment [2] (setting [7]) it was 17%; in experiment [2] (setting [8]) it was 100% (active); in experiment [2] (at 50.0 µM) it was 99.7% (active). In addition, the growth inhibition is 53% in experiment [3] (setting [7]); 99% (active) in experiment [3] (setting [8]); 99.7% (active) in experiment [3] (at 50.0 µM); 10% in experiment [4] (setting [7]); 99% (active) in experiment [4] (setting [8]); 97.4% (active) in experiment [4] (at 50.0 µM). For the same compound, the growth inhibition in experiment [5] (setting [7]) was 83% (active); in experiment [5] (setting [8]) it was 100% (active); in experiment [5] (at 50.0 µM), 99.3% (active); in experiment [6] (setting [7]), 10%; in experiment [6] (setting [8]) it was 99% (active); in experiment [6] (at 50.0 µM), 99.5% (active).

Turning to `O=Cc1ccc2cc(Cl)ccc2n1`, the growth inhibition in experiment [1] (setting [7]) was -156%; in experiment [1] (setting [8]), -135%; in experiment [1] (at 50.0 µM) it was -14.9%; in experiment [2] (setting [7]), -48%; in experiment [2] (setting [8]), -55%; in experiment [2] (at 50.0 µM), 18.4%. Also, the growth inhibition in experiment [3] (setting [7]) was -63%; in experiment [3] (setting [8]) it was -63%; in experiment [3] (at 50.0 µM) it was 10%; in experiment [4] (setting [7]) it was -50%; in experiment [4] (setting [8]), -67%; in experiment [4] (at 50.0 µM), 46.6%. In addition, the growth inhibition in experiment [5] (setting [7]) is -71%; in experiment [5] (setting [8]) it was -83%; in experiment [5] (at 50.0 µM), -14.4%; in experiment [6] (setting [7]), -138%; in experiment [6] (setting [8]), -111%; in experiment [6] (at 50.0 µM) it was 2.55%.

`COC(=O)c1cc2c(oc1=O)-c1ccccc1N(C=O)C2`: the growth inhibition in experiment [1] (setting [7]) is -3%; in experiment [1] (setting [8]), -8%; in experiment [1] (at 50.0 µM), 0.3%; in experiment [2] (setting [7]) it was -9%; in experiment [2] (setting [8]), -11%; in experiment [2] (at 50.0 µM), -8.75%. Moreover, the growth inhibition in experiment [3] (setting [7]) was -13%; in experiment [3] (setting [8]) it was -11%; in experiment [3] (at 50.0 µM), 11.4%; in experiment [4] (setting [7]), -11%; in experiment [4] (setting [8]) it was -9%; in experiment [4] (at 50.0 µM), -55.8%. The growth inhibition is -16% in experiment [5] (setting [7]); -24% in experiment [5] (setting [8]); -35.1% in experiment [5] (at 50.0 µM); 0% in experiment [6] (setting [7]); -21% in experiment [6] (setting [8]); 2.1% in experiment [6] (at 50.0 µM).

Take `O=C(NC(Cc1ccc(O)cc1)C(=O)NC(Cc1ccccc1)C(=O)O)OCc1ccccc1` (stereo not drawn) (Cbz-Tyr-Phe-OH; configuration not given here): the growth inhibition in experiment [1] (setting [7]) was -6%; in experiment [1] (setting [8]) it was -1%; in experiment [1] (at 50.0 µM), -17.3%; in experiment [2] (setting [7]), 29%; in experiment [2] (setting [8]) it was -1%; in experiment [2] (at 50.0 µM), 5.85%. Also, the growth inhibition is -2% in experiment [3] (setting [7]); 0% in experiment [3] (setting [8]); 34.1% in experiment [3] (at 50.0 µM); 1% in experiment [4] (setting [7]); 1% in experiment [4] (setting [8]); -36.5% in experiment [4] (at 50.0 µM). Besides, the growth inhibition in experiment [5] (setting [7]) was -5%; in experiment [5] (setting [8]), -3%; in experiment [5] (at 50.0 µM), -4.3%; in experiment [6] (setting [7]), -2%; in experiment [6] (setting [8]), -1%; in experiment [6] (at 50.0 µM) it was -0.6%.

`CCCCCCCC[N+](C)(CCCCCCCC)CCCCCCCC`: the growth inhibition was 51% in experiment [1] (setting [7]); 95% (active) in experiment [1] (setting [8]); 90.5% (active) in experiment [1] (at 50.0 µM); 47% in experiment [2] (setting [7]); 91% (active) in experiment [2] (setting [8]); 92.2% (active) in experiment [2] (at 50.0 µM). For the same compound, the growth inhibition in experiment [3] (setting [7]) is 98% (active); in experiment [3] (setting [8]) it was 97% (active); in experiment [3] (at 50.0 µM), 93% (active); in experiment [4] (setting [7]), 71% (active); in experiment [4] (setting [8]), 98% (active); in experiment [4] (at 50.0 µM) it was 91.7% (active). Also, the growth inhibition in experiment [5] (setting [7]) is 96% (active); in experiment [5] (setting [8]), 96% (active); in experiment [5] (at 50.0 µM), 91.7% (active); in experiment [6] (setting [7]) it was 41%; in experiment [6] (setting [8]) it was 98% (active); in experiment [6] (at 50.0 µM), 91.2% (active).

For the compound `Cn1c(=S)sc2nc3ccccc3n2c1=S`, the growth inhibition in experiment [1] (setting [7]) is 49%; in experiment [1] (setting [8]), 96% (active); in experiment [1] (at 50.0 µM) it was 82.3% (active); in experiment [2] (setting [7]) it was 12%; in experiment [2] (setting [8]) it was 97% (active); in experiment [2] (at 50.0 µM) it was 97% (active). In addition, the growth inhibition in experiment [3] (setting [7]) was 37%; in experiment [3] (setting [8]) it was 98% (active); in experiment [3] (at 50.0 µM), 92.2% (active); in experiment [4] (setting [7]) it was 18%; in experiment [4] (setting [8]), 98% (active); in experiment [4] (at 50.0 µM), 90% (active). Also, the growth inhibition was 14% in experiment [5] (setting [7]); 98% (active) in experiment [5] (setting [8]); 87.4% (active) in experiment [5] (at 50.0 µM); 54% in experiment [6] (setting [7]); 97% (active) in experiment [6] (setting [8]); 97.9% (active) in experiment [6] (at 50.0 µM).

Turning to `CCCOC(=O)C1CCCCC1C(=O)OCCC` (configuration not stated), the growth inhibition in experiment [1] (setting [7]) was 7%; in experiment [1] (setting [8]), -17%; in experiment [1] (at 50.0 µM), 0.8%; in experiment [2] (setting [7]), -1%; in experiment [2] (setting [8]), -15%; in experiment [2] (at 50.0 µM), 18.3%. Besides, the growth inhibition in experiment [3] (setting [7]) is -2%; in experiment [3] (setting [8]), 16%; in experiment [3] (at 50.0 µM), -10.1%; in experiment [4] (setting [7]) it was -4%; in experiment [4] (setting [8]), 14%; in experiment [4] (at 50.0 µM) it was 71.2% (active). Moreover, the growth inhibition in experiment [5] (setting [7]) is 1%; in experiment [5] (setting [8]), -2%; in experiment [5] (at 50.0 µM), 5.3%; in experiment [6] (setting [7]) it was -7%; in experiment [6] (setting [8]) it was -4%; in experiment [6] (at 50.0 µM), -12.7%.

For the compound `CC(C)(Oc1ccc(-c2cccc3ccccc23)cc1)C(=O)O`, the growth inhibition was 9% in experiment [1] (setting [7]); 42% in experiment [1] (setting [8]); 58.3% in experiment [1] (at 50.0 µM); 5% in experiment [2] (setting [7]); 51% in experiment [2] (setting [8]); 13.7% in experiment [2] (at 50.0 µM). The growth inhibition in experiment [3] (setting [7]) was 6%; in experiment [3] (setting [8]) it was 49%; in experiment [3] (at 50.0 µM), 29.4%; in experiment [4] (setting [7]) it was -6%; in experiment [4] (setting [8]), 54%; in experiment [4] (at 50.0 µM) it was 70.5% (active). The growth inhibition in experiment [5] (setting [7]) was 13%; in experiment [5] (setting [8]), 54%; in experiment [5] (at 50.0 µM) it was 67.8%; in experiment [6] (setting [7]), -6%; in experiment [6] (setting [8]) it was 49%; in experiment [6] (at 50.0 µM) it was 28.8%.

As for `O=C(O)C1CCC(CC2CC3CCC2C3)CC1` (configuration not stated), the growth inhibition is -146% in experiment [1] (setting [7]); 79% (active) in experiment [1] (setting [8]); 74.7% (active) in experiment [1] (at 50.0 µM); -54% in experiment [2] (setting [7]); 54% in experiment [2] (setting [8]); 88.5% (active) in experiment [2] (at 50.0 µM). Further, the growth inhibition is -58% in experiment [3] (setting [7]); 85% (active) in experiment [3] (setting [8]); 41.8% in experiment [3] (at 50.0 µM); -79% in experiment [4] (setting [7]); 65% in experiment [4] (setting [8]); 44.2% in experiment [4] (at 50.0 µM). Further, the growth inhibition in experiment [5] (setting [7]) was -73%; in experiment [5] (setting [8]), 69%; in experiment [5] (at 50.0 µM), 73.3% (active); in experiment [6] (setting [7]) it was -125%; in experiment [6] (setting [8]) it was 86% (active); in experiment [6] (at 50.0 µM), 53.8%.
